For some assays here: Potency and affinity values are given separately.
Assays:
Set-up in all cases: scale not given: direction of the effect not stated beside the values
[1] = target: Protein translocase subunit SecA (Escherichia coli (strain K12)) (UniProt P10408); experiment: Assay to Identify E. coli SecA ATPase Inhibitors; assay type: functional; conditions: 30 µM
[2] = target: T1, Ubiquitin-activating enzyme e1, putative (Leishmania donovani (strain BPK282A1)) (UniProt E9BSI1); experiment: Leishmania donovani Ubiquitin Activating Enzyme (LdE1); assay type: functional; conditions: 30 µM
T1 sequence (whole entry): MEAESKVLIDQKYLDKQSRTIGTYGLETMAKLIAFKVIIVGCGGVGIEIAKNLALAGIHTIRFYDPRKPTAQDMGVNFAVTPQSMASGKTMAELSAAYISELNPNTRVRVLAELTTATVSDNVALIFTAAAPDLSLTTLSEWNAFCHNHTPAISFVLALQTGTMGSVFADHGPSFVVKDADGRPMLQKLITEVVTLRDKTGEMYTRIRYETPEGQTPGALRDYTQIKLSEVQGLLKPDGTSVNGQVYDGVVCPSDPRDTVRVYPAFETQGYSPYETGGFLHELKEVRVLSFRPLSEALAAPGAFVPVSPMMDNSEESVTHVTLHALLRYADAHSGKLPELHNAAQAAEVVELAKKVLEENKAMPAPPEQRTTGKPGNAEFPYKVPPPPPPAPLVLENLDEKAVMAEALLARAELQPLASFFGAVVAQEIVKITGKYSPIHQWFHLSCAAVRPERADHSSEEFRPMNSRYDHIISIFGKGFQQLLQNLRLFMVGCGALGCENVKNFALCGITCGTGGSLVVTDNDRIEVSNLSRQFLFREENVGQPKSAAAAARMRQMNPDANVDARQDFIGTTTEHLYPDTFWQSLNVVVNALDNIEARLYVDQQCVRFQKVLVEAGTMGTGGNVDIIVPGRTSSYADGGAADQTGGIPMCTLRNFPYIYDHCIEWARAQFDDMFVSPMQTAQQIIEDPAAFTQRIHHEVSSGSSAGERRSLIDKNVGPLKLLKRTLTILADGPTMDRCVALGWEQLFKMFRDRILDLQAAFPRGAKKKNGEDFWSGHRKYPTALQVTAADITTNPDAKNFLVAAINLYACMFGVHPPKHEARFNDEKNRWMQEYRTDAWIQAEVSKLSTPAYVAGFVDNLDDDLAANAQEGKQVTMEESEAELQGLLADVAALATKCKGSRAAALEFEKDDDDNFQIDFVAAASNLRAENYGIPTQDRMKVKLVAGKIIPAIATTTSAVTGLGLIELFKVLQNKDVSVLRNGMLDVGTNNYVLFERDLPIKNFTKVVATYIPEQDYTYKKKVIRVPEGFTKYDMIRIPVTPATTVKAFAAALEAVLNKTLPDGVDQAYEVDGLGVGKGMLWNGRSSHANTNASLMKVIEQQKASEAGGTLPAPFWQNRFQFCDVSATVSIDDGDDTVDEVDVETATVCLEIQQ

[3] = target: AMP-activated protein kinase, AMPK (Homo sapiens) (UniProt P54646+O43741+P54619+Q9UGJ0+Q9Y478+Q13131+Q9UGI9); experiment: AMP-dependent Kinase enzyme assay. An in vitro enzyme assay that detects ADP turnover that is directly proportional to AMPK activity. This uses naive AMPK that is activated during the assay with MK-8722; assay type: functional; conditions: 30 µM
[4] = target: Sialic acid-binding Ig-like lectin 9 (Homo sapiens) (UniProt Q9Y336); experiment: Hs-Siglec9 ALPHAscreen SOP 20170721; conditions: 10 µM
Sialic acid-binding Ig-like lectin 9 (Homo sapiens), sequence (Q9Y336 whole entry): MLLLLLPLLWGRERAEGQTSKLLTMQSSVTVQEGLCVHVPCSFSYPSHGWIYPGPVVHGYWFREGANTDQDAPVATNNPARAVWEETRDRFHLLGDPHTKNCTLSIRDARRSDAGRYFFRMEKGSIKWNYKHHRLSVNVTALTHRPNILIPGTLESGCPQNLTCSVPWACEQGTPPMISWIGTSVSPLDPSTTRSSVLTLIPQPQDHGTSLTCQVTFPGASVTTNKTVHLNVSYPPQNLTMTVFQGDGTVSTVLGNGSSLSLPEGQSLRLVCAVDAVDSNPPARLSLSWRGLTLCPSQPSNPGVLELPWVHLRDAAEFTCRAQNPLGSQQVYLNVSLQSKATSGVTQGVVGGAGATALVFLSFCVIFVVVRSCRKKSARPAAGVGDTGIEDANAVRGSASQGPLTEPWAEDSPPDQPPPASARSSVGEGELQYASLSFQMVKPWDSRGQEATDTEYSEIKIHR

Trypanosoma cruzi = experiment: Trypanosoma cruzi phosphomannomutase and mannose-1-phosphate guanylyltransferase assay; assay type: functional; conditions: 10 µM
[5] = target: T2, Arginase-2, mitochondrial (Homo sapiens) (UniProt P78540); experiment: in vitro enzyme assay to detect the production of urea directly proportional to the activity of Arginase II; assay type: functional; conditions: 33.3 µM; further: in the data most compounds retested in dose-response had high values
T2 sequence (whole entry): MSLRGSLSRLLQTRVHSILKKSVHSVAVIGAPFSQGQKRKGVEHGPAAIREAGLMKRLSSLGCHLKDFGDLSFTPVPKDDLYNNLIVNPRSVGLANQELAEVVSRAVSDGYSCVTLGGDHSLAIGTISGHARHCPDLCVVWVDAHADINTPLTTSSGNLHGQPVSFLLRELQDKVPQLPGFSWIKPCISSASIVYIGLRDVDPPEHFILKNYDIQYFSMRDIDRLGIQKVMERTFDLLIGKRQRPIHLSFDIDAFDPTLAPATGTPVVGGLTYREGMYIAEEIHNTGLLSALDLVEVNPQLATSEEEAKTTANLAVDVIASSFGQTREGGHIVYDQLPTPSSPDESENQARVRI

[6] = target: T3, Proteasome subunit beta (Trypanosoma cruzi) (UniProt O96673); experiment: Trypanosoma cruzi proteasome chymotrypsin-like activity (TcProtChymo) assay.; further: in the data most compounds retested in dose-response had high values; assay type: functional; conditions: 9.37 µM
T3 sequence (whole entry): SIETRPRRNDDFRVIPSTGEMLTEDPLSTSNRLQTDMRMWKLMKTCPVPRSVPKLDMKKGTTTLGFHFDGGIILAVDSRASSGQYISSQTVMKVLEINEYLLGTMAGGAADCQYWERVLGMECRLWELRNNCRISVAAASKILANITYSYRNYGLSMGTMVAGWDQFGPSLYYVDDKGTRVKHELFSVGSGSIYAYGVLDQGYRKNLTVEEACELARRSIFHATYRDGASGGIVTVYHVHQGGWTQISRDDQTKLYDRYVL

Homo sapiens = organism: Homo sapiens; experiment: To identify inhibition of the IFN signalling (Jak-Stat) pathway via expression of an eGFP reporter gene under the control of an IFN-stimulated response element (ISRE) containing MxA promoter.; assay type: functional; conditions: 30 µM
[7] = target: T4, Tyrosyl-tRNA synthetase, putative (Trypanosoma cruzi (strain CL Brener)) (UniProt Q4DSP6); experiment: Trypanosoma cruzi tyrosyl tRNA synthetase (TcYRS) _High Tyrosine SOP; assay type: functional; conditions: 30 µM; further: in the data most compounds retested in dose-response had high values
T4 sequence (whole entry): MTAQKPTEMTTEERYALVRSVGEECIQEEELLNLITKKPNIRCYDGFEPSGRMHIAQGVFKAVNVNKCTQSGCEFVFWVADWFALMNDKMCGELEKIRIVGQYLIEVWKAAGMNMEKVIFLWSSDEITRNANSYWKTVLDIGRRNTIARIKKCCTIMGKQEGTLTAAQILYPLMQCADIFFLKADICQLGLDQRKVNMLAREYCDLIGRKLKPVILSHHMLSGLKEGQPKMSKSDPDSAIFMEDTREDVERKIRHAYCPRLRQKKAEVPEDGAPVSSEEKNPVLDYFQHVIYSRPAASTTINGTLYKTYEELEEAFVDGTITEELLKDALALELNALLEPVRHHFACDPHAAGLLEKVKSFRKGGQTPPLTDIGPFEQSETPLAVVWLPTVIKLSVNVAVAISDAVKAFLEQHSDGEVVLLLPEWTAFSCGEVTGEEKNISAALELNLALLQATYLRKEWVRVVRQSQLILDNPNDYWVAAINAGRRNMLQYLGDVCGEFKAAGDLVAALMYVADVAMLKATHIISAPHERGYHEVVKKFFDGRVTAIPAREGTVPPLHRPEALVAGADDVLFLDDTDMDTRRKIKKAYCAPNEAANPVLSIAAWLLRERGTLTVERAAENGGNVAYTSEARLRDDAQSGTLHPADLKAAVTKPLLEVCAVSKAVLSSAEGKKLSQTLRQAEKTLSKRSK

[8] = target: T4, Tyrosyl-tRNA synthetase, putative (Trypanosoma cruzi (strain CL Brener)); experiment: Trypanosoma cruzi tyrosyl tRNA synthetase (TcYRS) SOP; assay type: functional; conditions: 30 µM
[9] = target: Chromo domain-containing protein 1 (Saccharomyces cerevisiae (strain ATCC 204508 / S288c) (Baker's yeast)) (UniProt P32657); experiment: ScCHD-1 Enzyme Inhibition Assay; assay type: functional; conditions: 30 µM; further: in the data most compounds retested in dose-response had high values
Chromo domain-containing protein 1 (Saccharomyces cerevisiae (strain ATCC 204508 / S288c) (Baker's yeast)), sequence (P32657 whole entry, the tested form may be a part): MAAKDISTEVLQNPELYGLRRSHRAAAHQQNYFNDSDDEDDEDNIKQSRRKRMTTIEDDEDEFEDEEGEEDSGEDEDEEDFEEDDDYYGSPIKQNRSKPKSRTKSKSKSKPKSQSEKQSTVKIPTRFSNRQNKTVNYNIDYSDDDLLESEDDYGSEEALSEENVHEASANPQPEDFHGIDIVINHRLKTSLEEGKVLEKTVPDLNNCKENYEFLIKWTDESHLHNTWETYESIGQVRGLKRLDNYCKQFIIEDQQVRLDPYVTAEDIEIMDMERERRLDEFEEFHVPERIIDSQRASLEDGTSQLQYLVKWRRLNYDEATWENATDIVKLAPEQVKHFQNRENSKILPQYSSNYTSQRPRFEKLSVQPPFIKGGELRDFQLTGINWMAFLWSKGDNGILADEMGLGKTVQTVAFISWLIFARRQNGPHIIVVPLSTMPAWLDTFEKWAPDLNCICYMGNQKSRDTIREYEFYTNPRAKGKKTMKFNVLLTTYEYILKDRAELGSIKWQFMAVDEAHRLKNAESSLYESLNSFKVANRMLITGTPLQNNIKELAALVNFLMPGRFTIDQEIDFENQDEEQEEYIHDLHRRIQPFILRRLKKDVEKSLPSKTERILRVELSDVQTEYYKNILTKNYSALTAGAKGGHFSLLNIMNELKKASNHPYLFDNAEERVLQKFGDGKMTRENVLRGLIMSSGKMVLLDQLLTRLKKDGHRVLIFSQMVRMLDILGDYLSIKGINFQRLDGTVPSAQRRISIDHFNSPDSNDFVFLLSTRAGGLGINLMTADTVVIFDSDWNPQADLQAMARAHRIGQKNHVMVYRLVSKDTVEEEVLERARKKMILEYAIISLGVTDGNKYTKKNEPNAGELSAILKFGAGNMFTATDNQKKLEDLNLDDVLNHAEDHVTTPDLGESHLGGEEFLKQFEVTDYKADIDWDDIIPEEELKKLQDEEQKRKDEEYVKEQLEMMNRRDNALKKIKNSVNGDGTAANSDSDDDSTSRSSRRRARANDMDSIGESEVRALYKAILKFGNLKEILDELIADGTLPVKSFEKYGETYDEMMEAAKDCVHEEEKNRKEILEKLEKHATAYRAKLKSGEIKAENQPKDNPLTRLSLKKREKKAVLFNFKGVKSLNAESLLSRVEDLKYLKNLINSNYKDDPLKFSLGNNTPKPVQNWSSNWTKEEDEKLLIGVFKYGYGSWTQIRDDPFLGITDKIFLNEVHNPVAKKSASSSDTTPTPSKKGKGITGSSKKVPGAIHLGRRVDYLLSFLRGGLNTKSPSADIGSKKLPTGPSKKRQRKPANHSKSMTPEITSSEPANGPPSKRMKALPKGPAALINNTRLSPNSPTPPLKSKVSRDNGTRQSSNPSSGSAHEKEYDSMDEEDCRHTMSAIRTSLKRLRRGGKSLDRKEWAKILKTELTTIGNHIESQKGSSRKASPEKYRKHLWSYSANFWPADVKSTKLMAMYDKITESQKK

Protein translocase subunit SecA (Escherichia coli (strain K12)), sequence (P10408 whole entry): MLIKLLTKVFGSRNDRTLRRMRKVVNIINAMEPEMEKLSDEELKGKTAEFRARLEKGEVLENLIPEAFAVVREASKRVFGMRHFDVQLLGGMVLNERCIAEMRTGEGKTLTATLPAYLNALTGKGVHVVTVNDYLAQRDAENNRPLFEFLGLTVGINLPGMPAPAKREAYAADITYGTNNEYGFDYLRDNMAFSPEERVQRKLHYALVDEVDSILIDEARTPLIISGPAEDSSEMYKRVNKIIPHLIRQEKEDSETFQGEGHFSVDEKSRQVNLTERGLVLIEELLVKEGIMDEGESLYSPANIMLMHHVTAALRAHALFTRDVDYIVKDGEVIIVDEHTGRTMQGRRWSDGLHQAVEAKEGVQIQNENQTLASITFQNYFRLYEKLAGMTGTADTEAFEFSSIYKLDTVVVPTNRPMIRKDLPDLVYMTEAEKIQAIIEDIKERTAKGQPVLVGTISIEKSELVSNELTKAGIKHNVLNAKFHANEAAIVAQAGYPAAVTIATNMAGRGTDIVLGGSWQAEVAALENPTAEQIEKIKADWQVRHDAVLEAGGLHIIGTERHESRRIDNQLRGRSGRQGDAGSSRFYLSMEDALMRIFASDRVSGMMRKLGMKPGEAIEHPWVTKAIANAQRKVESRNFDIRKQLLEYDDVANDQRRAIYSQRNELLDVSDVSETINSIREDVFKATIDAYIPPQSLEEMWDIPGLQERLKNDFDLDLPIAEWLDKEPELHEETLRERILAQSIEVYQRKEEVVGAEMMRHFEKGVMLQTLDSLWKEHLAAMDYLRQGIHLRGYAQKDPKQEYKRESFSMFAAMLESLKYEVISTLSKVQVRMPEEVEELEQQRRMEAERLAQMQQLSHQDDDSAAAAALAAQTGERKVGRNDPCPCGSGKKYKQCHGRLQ

SMILES	Percent Effect [1] [%]	Percent Effect [2] [%]	Percent Effect [3] [%]	Percent Effect [4] [%]	Percent Effect (Trypanosoma cruzi) [%]	Percent Effect [5] [%]	Percent Effect [6] [%]	Percent Effect (Homo sapiens) [%]	Percent Effect [7] [%]	Percent Effect [8] [%]	Percent Effect [9] [%]
COCCn1ccc(NC(=O)Nc2ccc(C(N)=O)c(F)c2)n1	-4.16	-7.89	10.9	-0.377	-3.41	-4.73	13.3	-2.4	0	0	75.5
CC(NC(=O)NCc1ccc(Cl)s1)c1ccccn1 (stereo unspecified)	-1.22	11.4	6.06	1.35	-3.38	2.37	5.49	12.4	3.12	15.2	-12.8
CCS(=O)(=O)CC(=O)NC(c1ccc(F)cc1)C1CCCC1 (stereo unspecified)	-5.43	0	132	2.49	-4.58	-2.37	17	6.16	3.19	5.2	-4.36
Cc1nn(C)c(Cl)c1C(=O)NCC(c1ccsc1)N(C)C (stereo unspecified)	-3.36	17.7	-4.46	-7.25	7.65	1.14	4.18	-12.9	5.42	16.5	-6.9
Cn1cnnc1C1CCCN(C(=O)c2ccccc2Cl)C1 (stereo unspecified)	-3.26	18.2	-0.796	-3.37	1.67	0.632	5.74	6.09	11.4	25.9	-17.8
O=C(NCCN1CCOCC1)NCC(O)c1cccc(F)c1 (stereo unspecified)	-4.85	16.2	-10.5	13.6	5.75	-6.01	4.68	10.8	5.42	11.1	-10.8
O=C(NCCc1csc(N2CCCC2)n1)N(C1CCCC1)C1CC1	0.399	-5.33	-9.08	16	-1.66	2.08	27.4	6.62	12.6	11.1	-6.87
O=C(Cc1ccc2c(c1)OCCO2)NC1CCN(CC(F)F)CC1	-6.42	7.79	6.85	8.97	-3	0	6.93	-4.72	3.88	9.76	-6.97
CC(C)c1nc(C2CCCN(C(=O)c3ccc4[nH]cnc4c3)C2)no1 (stereo unspecified)	-9.93	18.2	-3.37	3.45	5.97	-5.26	12.5	10.7	5.71	2.35	-15.3
CCOCC(O)CN1CCN(C(=O)c2cccnc2OC)CC1 (stereo unspecified)	-3.44	0	4.2	3.65	-0.936	2.85	-3.72	5.16	3.88	0	1.44
N#Cc1cc(NS(=O)(=O)c2ccc(C(=O)O)cc2F)ccc1F	-2.74	-13.5	-2.89	0.735	-0.472	4.41	-3.24	-0.301	0.493	1.24	-0.823
O=S(=O)(c1cccs1)N1CCCn2cnc(CN3CCCC3)c2C1	-4.49	10.7	-0.197	0.986	-3.48	-60.4	13.8	7.16	4.17	12.5	-7.45
CC(C)Cc1cc(NC(=O)c2ccc[nH]2)n(C)n1	-5.53	5.2	3.29	6.59	-5.24	-5.34	-0.169	0.305	5.83	14.6	-7.26
Cc1ccc(C(C)NC(=O)Nc2ccccc2CN2CCOCC2)o1 (stereo unspecified)	-5.3	5.41	-1.54	9.05	-2.64	-5.21	9.19	-2.32	7.53	8.64	-0.483
NCC1Cn2nnc(-c3cccc(F)c3)c2CO1 (stereo unspecified)	-1.49	-20.8	2.11	0.572	8.75	-1.38	7.99	-8.6	3.23	3.7	-4.31
O=C(NC1CCCC1)N1CCCC(c2nccn2Cc2ccncc2)C1 (stereo unspecified)	-3.14	4.17	2.03	9.67	8.07	-0.883	7.54	-38.2	4.21	5.13	-4.06
